Experimental data: PubChem BioAssay (NCI)
The panel holds about 83,000 compounds, 20% with a hit somewhere; the sample as a whole holds those more often.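 Cell lines were cultured in 96-well plates, exposed to a single compound concentration, and assessed for percent growth 48 hours later.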 Unmarked numbers belong to inactive results. The source made the active and inactive calls. How the source made its calls: active means growth percent below 10; inactive means the rest.

These compounds were tested on HT29 colon (assay: NCI-60 one-dose screen, 48 h (100 = growth as untreated, 0 = no growth, -100 = all killed)). Settings: 10 µM unless noted.

First: CCOC(=O)c1cnc2ccccc2c1Cl
Second: CCOC(=O)c1cn2ncnc(Oc3ccc(NC(=O)NC4CCCCC4)c(Cl)c3)c2c1C
The growth of the first is higher: 101% for the first, 81.6% for the second.

Going from CCCc1cc(NC)nc(S(=O)(=O)CC)n1 to CCOP(=O)(OCC)c1nc(-c2ccccc2)oc1NCc1cccnc1, the growth rises from 107% to 111%.

Going from COc1ccc(/C=C2\C(=O)N=C3N2NC(c2cc(Br)ccc2O)C=C(C)N3c2ccccc2)cc1 (stereo unspecified) to CCOC(=O)CSc1ncnc2c1c(-c1ccccc1)c(-c1ccccc1)n2-c1ccc(C)cc1, the growth falls from 106% to 63.9%.

Compared with O=S(=O)(NCCNc1nccc(-c2c(-c3cccc(F)c3)nc3occn23)n1)c1ccc(Br)cc1, COc1cc(CNS(=O)(=O)c2ccc(C)cc2)ccc1OCc1cn(-c2ccc(Br)cc2)nn1 is higher in growth: 52.3% for the first, 105% for the second.

Going from Cn1c(=O)c2[nH]c(N/N=C/c3ccccc3Br)nc2n(C)c1=O to O=C1NC(=O)c2c1c1c3ccccc3ccc1c1[nH]c3ccc(Br)cc3c21, the growth falls from 106% to 26.4%.

Going from O=c1oc2ccc([N+](=O)[O-])cc2cc1Br to Nc1ncnc2c1N=C(c1ccc3c(c1)OCO3)CC(c1ccc([N+](=O)[O-])cc1)N2 (stereo unspecified), the growth falls from 102% to 86.6%.

Going from S=C(Nc1ccc(-c2nc(N3CCOCC3)c3cccn3n2)cc1)Nc1cccnc1 to COc1ccc(-c2nc3c(c(-c4ccccc4)nn3-c3ccccc3)c(-c3ccc(N4CCOCC4)cc3)c2C#N)cc1, the growth rises from 22.8% to 105%.

Going from O=C1/C(=C/c2ccc(-c3ccc(Br)cc3)o2)SC(=S)N1CCc1ccc(O)cc1 to COc1ccc(-c2nnc(-c3ccc4c(c3)nc(-c3ccncc3)n4C3CCCCC3)o2)cc1, the growth falls from 76.8% to 53%.

Going from COc1cc(-c2csc(NC(=O)c3cc(-n4cnc(C)c4)cc(C(F)(F)F)c3)n2)cc(OC)c1OC to CC(C)(C)c1cc(-c2nc3ccc(N4CCN(S(C)(=O)=O)CC4)cc3[nH]2)cc(C(C)(C)C)c1O, the growth rises from 52.6% to 81%.

First: COc1ccc(-c2nc3c(c(-c4ccccc4)nn3-c3ccccc3)c(-c3ccc(N4CCN(C)CC4)cc3)c2C#N)cc1
Second: CC1(c2ccccc2O)NN=C(/N=C/c2cccc([N+](=O)[O-])c2)N1C(Cc1c[nH]c2ccccc12)C(=O)O (stereo unspecified)
The growth of the first is lower: 80.5% for the first, 102% for the second.

Going from N#Cc1nn(-c2cc(=O)[nH]c3ccc(Cl)cc23)c(N)c1C#N to Cc1ccc(-n2c(=S)[nH]c3sc4c(c3c2=O)CCC(=O)C4)cc1, the growth falls from 101% to 55.9%.

CCn1cc(C(=O)N/N=C/c2cccs2)c(=O)c2cc(F)c(N3CCNC(C)C3)c(F)c21 (stereo unspecified) was tested, and the growth was -76.7% (active).
In the case of CCCCCCNC(=O)Oc1ccc(/C(=C(/C)Cc2ccc(OC)cc2)c2ccc(OCCCN(C)C)cc2)cc1, the growth is reported as -55.9% (active).
O=C(OCc1ccc2cccc(O)c2n1)N1CCN(C(=O)c2cc3cc(F)ccc3[nH]2)CC1 was tested, and the growth was -70.4% (active).
CC(=O)[C@@H]1CCC=C2CC[C@]3(C)[C@@H](CC[C@@H]4[C@@]5(C)CCCNC(C)(C)[C@@H]5CC[C@]43C)[C@H]21 was tested, and the growth was -83.7% (active).
In the case of CCNc1cc(-c2cccc(OC(F)(F)F)c2)nc2ccc(N3CCCC3)cc12, the growth is reported as 4.79% (active).
In the case of CCCCNC(=O)Oc1ccc(/C(=C(/CC)Cc2ccccc2)c2ccc(OCCN3CCCCCC3)cc2)cc1, the growth is reported as -21% (active).
With CCOC(=O)C(=Cc1cccc(Cl)c1)C(=O)OCC the growth was -62.5% (active).
COC(=O)c1cc(-c2ccccc2)[nH]c1N/N=C/c1c(Cl)cccc1Cl was tested, and the growth was -8.44% (active).
In the case of CCCCN1C(=O)/C(=c2\sc3n(c2=O)C2C(NN=3)N(CC)C(=O)N2CC)c2ccccc21 (stereo unspecified), the growth is reported as 0.704% (active).
